Most compounds without a hit are left out; they make up all but 3% or so of the library.
pS6 MEF inh: Acumen qHTS Assay for Inhibitors of the mTORC1 Signaling Pathway in MEF (Tsc2-/-, p53-/-) Cells: Sytravon; Tsc2-/- p53-/- MEF, phospho-rpS6 immunofluorescence/PI, 24 h; Potency, µM (doses to about 38.3 µM), inactives show at the highest dose activity change, negative = inhibition, most hits filed as inhibitors; 44,000 tested, 0.78% active;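 note: plate controls were DMSO for no effect and rapamycin for full effect; nearly all actives have a fitted effect of over 50% in size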
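Cell-based qHTS: Tsc2-/- p53-/- MEF, 24 h cpd, 37 °C; fix/perm, anti-phospho-S6 Alexa-488 + PI; Acumen 488 nm scan; pS6/PI ratio, % positive cells; rapamycin 7.5 nM = inhibition ref; PI count = viability.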
PMP22 txn: Cell-based coincidence reporter assay to measure PMP22 gene transcription in S16 Pmp22-F2sN cells - Primary screen. S16 Pmp22-F2sN Schwann cells, FLuc/NLuc coincidence luminescence, 24 h. Potency, µM (highest dose often 57.5 µM), without a hit: at the top dose activity change, negative = inhibition, actives largely listed as inhibitors. 43,000 tested, 2% active. AID 1508649, 2021; active = clear falling dose curves in both reporters; inconclusive = both reporters move, but less clearly or upward; inactive = either reporter flat; the % is the NLuc reporter signal
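Transcriptional readout in edited S16(c9) cells: two luciferases reported from the Pmp22 locus, measured in turn after 24 h compound incubation.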
SKOV3 invasion: Primary qHTS assay for Inhibitors of ovarian cancer metastasis using an organotypic tumor microenvironment (TME) model; SKOV3ip1-GFP adhesion/invasion on 3D omental model, fluorescence; 46,000 tested, 0.1% active; AID 1963576, 2024; Potency, µM (doses to about 45.8 µM), without a hit: at the highest dose activity change, negative = inhibition, hits mostly inhibitors;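 note: plate controls were DMSO wells for no effect and tomatine positive control wells for full effect; nearly all actives have a fitted effect of over 65% in size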
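qHTS, 4-pt dose (0.36-46 umol/L); SKOV3ip1-GFP, 1,200 cells/well, no FBS; primary omental fibroblast/mesothelial co-culture 48 h pre-grown; 2 h RT + 16 h 37 C; PBS wash, 4% PFA; GFP count 488/509 nm.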
S16 F2sN tox: Cell viability qHTS assay in S16 Pmp22-F2sN cells; S16 Pmp22-F2sN Schwann cells viability, CellTiter-Glo, 24 h; Potency, µM (doses to about 57.5 µM), inactives show top-dose activity change, negative = cytotoxicity, actives largely listed as cytotoxic; 43,000 tested, 0.48% active; AID 1508642, 2021; note: nearly all actives have a fitted effect of over 65% in size
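Used to flag compounds lowering reporter output through toxicity, this quantitative HTS measures ATP-based CellTiter-Glo luminescence in S16 Pmp22-F2sN Schwann cells after 24 h compound exposure at 37C.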
p53null 39C tox: qHTS Screen for Compounds that Selectively Target Cancer Cells with p53 Mutations: Cytotoxicity of p53 Null Cells at the Nonpermissive Temperature. AID 904, 2007. H1299 p53-null (neo) cells, 39C, ATPlite viability, 24 h. Potency, µM (doses to about 46.1 µM), inactives show at the top dose activity, negative = cell killing, most hits filed as cytotoxic. 55,000 tested, 0.97% active;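 note: 0% = DMSO only and -100% = full killing by 100 µM tamoxifen; nearly all actives have a fitted effect of over 50% in size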
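H1299 lung cancer cells, p53-null (H1299-neo) or expressing p53 A138V (H1299-p53A138V), were plated overnight at 37C, then exposed to compounds at up to 46 uM for 24 hr at 39C. Viability was read by ATP-based luminescence.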
p53null 32C tox: qHTS Screen for Compounds that Selectively Target Cancer Cells with p53 Mutations: Cytotoxicity of p53 Null Cells at the Permissive Temperature; Potency, µM (titrated, usually from 46.1 µM), without a hit: at the highest dose activity change, negative = cytotoxicity, most hits filed as cytotoxic; H1299-neo p53 null cells, ATP luminescence, 24 h, 32C; 55,000 tested, 0.62% active;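 note: 0% = DMSO only and -100% = full killing by 100 µM tamoxifen; nearly all actives have a fitted effect of over 55% in size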
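H1299-neo (p53 null) cells, 600/well, treated 24 h at 32C with compound up to 46 uM; ATPlite luminescence viability, normalized to DMSO and 100 uM tamoxifen; AC50 by Hill fit.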
* marks the source's active call; other numbers are inactive results; i = inactive; ? = inconclusive; nt = no result given; [ ] = dose if it differs, or a comment. Unless noted, calls come from the whole dose curve; as a rule, active = well fitted curve in the direction sought with a large enough effect; inconclusive = small, poorly fitted or top-dose-only effect, or another doubt; inactive = no such curve, though single readings can be large; an effect the other way counts as inactive or inconclusive. Unless noted, % is set by controls: 0 for no effect and ±100 for the full control effect; potency is the fitted concentration of half-maximal effect.

SMILES	pS6 MEF inh	PMP22 txn	SKOV3 invasion	S16 F2sN tox	p53null 39C tox	p53null 32C tox
CCCNC(=O)CSc1c2c(nc3ccc(Cl)cc13)CCCC2	?	?	-13.3%	16.1%	57.0%	27.6%
COc1ccc(-c2ccc3c(N4CCOC[C@H]4C)nc(N4CCOC[C@H]4C)nc3n2)cc1CO	nt	nt	-14.6%	nt	nt	nt
CCC=CC[C@H]1C(=O)CC[C@@H]1CC(=O)OC	nt	nt	0.6%	nt	nt	nt
COC(=O)NCC(c1cccnc1)N1CCN(c2ccccc2)CC1 (centres undefined)	nt	nt	nt	nt	-1.3%	-1.7%
CC(C)OCCCNc1sc(S(=O)(=O)c2ccccc2)nc1S(=O)(=O)c1ccc(Cl)cc1	-12.8%	?	5.5%	-13.2%	-9.9%	0.1%
O=S(=O)(c1ccc(Cl)cc1)N1CCC(c2ccncc2)CC1	-1.1%	5.0%	3.7%	11.2%	8.6%	-2.0%
Cc1ccccc1NC(=O)c1ccc(Cl)c(S(=O)(=O)N2CCCCCC2)c1	9.4%	-53.4%	-9.2%	?	?	1.7%
COc1cc(NC(=O)c2ccc(-c3ccc(Cl)cc3)o2)cc(OC)c1	nt	nt	-4.5%	nt	nt	nt
O=S(=O)(Nc1cccc(F)c1)c1ccc2[nH]c3c(c2c1)CCCCC3	0.3%	?	-16.3%	?	15.8µM*	37.3%
CCCCN1C(=O)C(O)(c2c(C)[nH]c3ccccc23)c2ccccc21 (centres undefined)	?	18.9µM*	-8.4%	?	-10.1%	5.3%
Cn1cc(CNCC2CCN(c3ncc(C(=O)NO)cn3)CC2)c2ccccc21	nt	nt	14.7%	nt	nt	nt
COc1ccc(-c2cc(C(F)(F)F)nc(SCCC(=O)Nc3cc(C)ccc3O)n2)cc1	-14.6%	?	-3.6%	11.9%	11.2µM*	-2.5%
CCOc1ccc(-c2nonc2NC(=O)c2oc3cc(Br)ccc3c2C)cc1	-12.4%	9.46µM*	-22.4%	?	?	?
COc1ccc2nc(NC(=O)c3nc(S(=O)(=O)Cc4ccccc4)ncc3Cl)sc2c1	9.27µM*	2.99µM*	?	5.62µM*	?	-26.0%
CCCCn1c2ccc(F)cc2c2nnc(SCCN(CC)CC)nc21	?	15.2µM*	-15.9%	-7.3%	-21.5%	-6.3%
COc1cccc(C2=C(C(C)=O)Sc3nncn3N2C(C)=O)c1	-10.0%	?	-17.7%	?	-1.5%	-8.5%
CCS(=O)(=O)c1ncc(Cl)c(C(=O)Nc2ccc(S(=O)(=O)N(C)c3ccccc3)cc2)n1	0.414µM*	1µM*	-12.2%	4.47µM*	?	35.7%
COc1cc(NC(=O)CC2C(=O)OCCN2Cc2ccccc2)cc(OC)c1 (centres undefined)	-14.6%	-24.9%	i	-0.2%	nt	nt
Cc1ccn(-c2ccc(-c3ncco3)cc2)c(=O)c1-c1ccc2nc(N)ncc2c1	nt	nt	-17.7%	nt	nt	nt
CCOc1ccccc1NC(=O)N(Cc1ccc(F)cc1)C1CCN(CC)CC1	14.7µM*	-10.5%	-9.0%	11.0%	-16.6%	-13.1%
COc1cc(O)c2c(c1)C1OC1C[C@H](O)[C@H](O)C(=O)C=CC[C@H](C)OC2=O (some centres undefined)	nt	nt	-27.3%	nt	nt	nt
CC(C)(C)c1cnc(CSc2cnc(NC(=O)C3CCNCC3)s2)o1	nt	nt	12.2%	nt	nt	nt
CCCCc1ccc(C(=O)Nc2ccc3nc(N4CCN(CC)CC4)cc(C)c3c2)cc1	2.07µM*	?	-6.6%	?	-13.6%	0.8%
